Results as given in PubChem BioAssay AID540333 (Southern Research Specialized Biocontainment Screening …, 2011).
Screen size: about 10,000 compounds; about 320 (3.2%) were called active. What follows is part of a selection rich in actives, with near analogues and random picks from the rest. Unmarked numbers belong to inactive results. Cut-off read from the data, not from the text of the source: active = CPE inhibition mostly above about 9.1% (no sharp cut-off); inactive = mostly below about 7.2%.

Assay: antivirals protecting cells from dengue CPE – CPE readout, HTS (AID 540333)
Conditions: Dengue virus CPE inhibition in host cells, at 20 µM; hits give high values
For COc1cc(/C(C)=N/NC(=S)NC(C)C)cc(OC)c1OC, the CPE inhibition was “inactive”.
With COc1ccc(-c2nn(-c3ccccc3)cc2/C=C(/C#N)C(N)=O)cc1[N+](=O)[O-] the CPE inhibition was “inactive”.
With Cc1ccccc1-c1ccc(C(=O)NCc2ccccc2)o1 the CPE inhibition was “inactive”.
Work on CC1(C)CC(=NOC(=O)c2ccccc2)CC(C)(C)N1O yielded a CPE inhibition of 3.8%.
Compound NS(=O)(=O)c1ccc(NC(=S)N2CCN(c3cccc(Cl)c3)CC2)cc1 has a CPE inhibition of 1.62%.
For CC1CCCC(NC(=S)NC(=O)c2ccccc2Br)C1C (centres undefined), the CPE inhibition was 21.1% (active).
Work on COC(=O)c1c(NC(=O)C2C3CCC(O3)C2C(=O)O)sc2c1CCCCCC2 (centres undefined) yielded a CPE inhibition of 0.645%.
Compound CCn1ncc(/C=C/C(=O)C2CC2)c1C has a CPE inhibition of 2.21%.
In the case of CON1C(=O)C(=O)N(OC)C2CCCCCC21 (centres undefined), the CPE inhibition is reported as 0.76%.
In the case of CCOC(=O)C1=C(C)N(CCCCCC(=O)O)C(=O)NC1c1cccc([N+](=O)[O-])c1 (centres undefined), the CPE inhibition is reported as 0.825%.
For Cc1cc(C)nc(N/N=C/C2=C(N3CCOCC3)C(=C/c3ccccc3)/CC2)n1, the CPE inhibition was 9.78% (active).
CC1CCCN(c2ccc(C(=O)NCc3ccc4c(c3)OCO4)cc2[N+](=O)[O-])C1 (centres undefined) gave a CPE inhibition of 0.66%.
With Cn1cc([N+](=O)[O-])c(C(=O)Nc2ccn(C34CC5CC(CC(C5)C3)C4)n2)n1 the CPE inhibition was 9.72% (active).
In the case of C[C@@]12C(=O)Nc3ccc(Br)cc3C(=O)N1[C@H]1c3cc(Cl)ccc3OC[C@@H]1[C@@H]2c1ccccc1, the CPE inhibition is reported as 18.8% (active).
In the case of COC(=O)[C@H]1[C@H](CCc2ccccc2)NC(=O)N(Cc2ccccc2)[C@@H]1C, the CPE inhibition is reported as “inactive”.
In the case of CCc1nnc(N/N=C/c2cccs2)n1N, the CPE inhibition is reported as 2.18%.
Work on O=C1N=C(N2CCCC2)CN1c1ccccc1 yielded a CPE inhibition of 0.23%.
In the case of Cc1ccc(C)c(S(=O)(=O)Nc2nc(C)c(C(=O)Nc3ccccc3)s2)c1, the CPE inhibition is reported as “inactive”.
With CCOC(=O)C(C)(C)N(Cc1ccccc1C)S(=O)(=O)c1ccc(Cl)c([N+](=O)[O-])c1 the CPE inhibition was 7.12%.
COc1ccc2c(c1)C(=O)N1[C@H]3c4cc(OC)ccc4OC[C@@H]3[C@H](c3ccccc3)[C@]1(C)C(=O)N2 gave a CPE inhibition of 7.37%.
With N#Cc1ccc(NC(=O)CCc2nc3ccccc3s2)cc1 the CPE inhibition was “inactive”.
For CCCCNC(=O)c1cccc2c(=O)c(C)c(-c3ccccc3)oc12, the CPE inhibition was “inactive”.
With CCSc1ccc([C@@H]2[C@@H]3C(=O)N(C)C(=O)[C@@H]3[C@]3(C(=O)OC)CCCCN23)cc1 the CPE inhibition was “inactive”.
For COc1cc(CNn2cn[nH]c2=S)cc(Cl)c1OCc1ccc(F)cc1, the CPE inhibition was “inactive”.
With Cc1cc(C)cc(NC(=O)C(NCC2CCCO2)c2ccccc2)c1 (centres undefined) the CPE inhibition was “inactive”.
Compound O=C1N(c2cccc(Cl)c2)C(c2ccc(Cl)cc2)N2CCCN12 (centres undefined) has a CPE inhibition of 4.13%.
O=C(NNC(=S)NCc1ccccc1)c1ccc(OC(F)F)cc1 gave a CPE inhibition of 0.96%.
With COCCCNCCCCOc1ccc(Br)cc1C the CPE inhibition was “inactive”.
For COc1ccc2c(C)cc(Sc3nnnn3-c3ccccc3)nc2c1, the CPE inhibition was 3.01%.
With O=C(C[n+]1cc(-c2ccccc2)n2c1CCC2)Nc1nc(-c2ccccc2)cs1 the CPE inhibition was 4.34%.
Compound N/C(=N\OCC(=O)Nc1ccccc1)c1nonc1N has a CPE inhibition of 0.24%.
For O=C(/C=C/c1ccco1)NC(=S)Nc1nc(-c2ccc(Cl)cc2)cs1, the CPE inhibition was 1.57%.
With Cc1ccc(NC(=O)CSc2ccccc2NC(=O)c2ccccc2Cl)cc1Cl the CPE inhibition was 9.34%.
For CC(C)(C)NC(=O)c1ccc2c(c1)C1C3CCC(C3)C1C(c1ccccc1)N2 (centres undefined), the CPE inhibition was 15.9% (active).
For C/C(=N\Nc1ccc(Cl)c(Cl)c1)c1ccc(-n2ccnc2)cc1, the CPE inhibition was “inactive”.
Cc1cccc(/C(N)=N/OC(=O)c2ccc3c(c2)OCO3)c1 gave a CPE inhibition of 0.195%.
With O=C(c1cccc(S(=O)(=O)N2CCc3ccccc3C2)c1)N1CCN(c2ccccc2)CC1 the CPE inhibition was 3%.
In the case of Cc1cccc(NCCC#N)c1, the CPE inhibition is reported as “inactive”.
With CCOc1cc2c3c(c1)C1(C(=O)N3C(C)(C)CC2C)C(C#N)=C(N)N2C(=C1C#N)Nc1ccccc12 (centres undefined) the CPE inhibition was 2.12%.
COc1cccc(SCc2noc(C(=O)NCCCN3CCOCC3)c2C(=O)NCCCN2CCOCC2)c1 gave a CPE inhibition of 0.255%.
With O=C(NNS(=O)(=O)c1ccc2ccccc2c1)NC1CCCCC1 the CPE inhibition was “inactive”.
Work on O=C(CSc1ccc(Cl)cc1)Nc1cccc(-c2nnc(-c3ccco3)o2)c1 yielded a CPE inhibition of 0.905%.
For CCOC(=O)C(C)(C)N(Cc1ccc(C)cc1)S(=O)(=O)c1ccc(Cl)c([N+](=O)[O-])c1, the CPE inhibition was 7.28% (active).
For O=C(O)CCC(=O)OCc1c(-c2ccccc2)ncc2ccccc12, the CPE inhibition was 1.18%.
For COC(=O)Cc1ccc2sc(-c3ccccc3)nc2c1, the CPE inhibition was “inactive”.
In the case of O=C(Nc1ccc(F)cc1)C(c1ccccc1)N1CCN(S(=O)(=O)c2ccc3ccccc3c2)CC1 (centres undefined), the CPE inhibition is reported as 2%.
In the case of Nc1nccnc1C(=O)OCC(=O)Nc1cccc(S(=O)(=O)N2CCCCC2)c1, the CPE inhibition is reported as “inactive”.
For COc1ccc(C(=O)OC(C)C(=O)Nc2cc(C(F)(F)F)ccc2Cl)c(OC)c1OC (centres undefined), the CPE inhibition was 2.02%.
With Cc1cccc(CC(=O)N2CCN=C2SCc2ccc([N+](=O)[O-])cc2)c1 the CPE inhibition was “inactive”.
With O=C(OC(C(=O)Nc1ccc(Cl)cc1C(F)(F)F)c1ccccc1)c1c(Cl)cccc1Cl (centres undefined) the CPE inhibition was 21.7% (active).
In the case of CC/C(=N\N=C1\SC(C)C(=O)N1Cc1ccco1)c1ccccc1 (centres undefined), the CPE inhibition is reported as 22.7% (active).
In the case of COc1ccc(CC(=O)NNc2ncnc3c2cnn3C)cc1, the CPE inhibition is reported as “inactive”.
With N#Cc1ccc(NC(=O)COC(=O)CCNS(=O)(=O)c2ccccc2)cc1 the CPE inhibition was “inactive”.
In the case of Cc1nn(-c2ccccc2)c(N2CCCC2)c1/C=N/NC(=S)Nc1ccccc1F, the CPE inhibition is reported as 13.2% (active).
For COc1cccc(NC(=O)CCSc2ccc(C)cc2)c1, the CPE inhibition was “inactive”.
Compound CCOC(=O)/C=C/[C@H]1CC(c2ccccc2)(c2ccccc2)CO1 has a CPE inhibition of 0.15%.
Work on CC12CCC(C(=O)N(NC(=O)c3cccnc3)C1=O)C2(C)C (centres undefined) yielded a CPE inhibition of 2.09%.
In the case of Cn1c2ccccc2c(=O)c2c(=O)n(-c3ccccc3)c(C3CCCCC3)nc21, the CPE inhibition is reported as 9.13% (active).
For Cc1ccc(-c2[nH]nc3c2C(C)C(C#N)=C(N)O3)cc1 (centres undefined), the CPE inhibition was “inactive”.
Cc1ccccc1N=Cc1cc2c(cc1O)OC(N)=C(C#N)C2c1ccccc1 (centres undefined) showed a CPE inhibition of 0.055%.
Work on CCOC(=O)C1C(C(=O)OCC)C1(c1ccccc1)c1ccccc1 (centres undefined) yielded a CPE inhibition of 0.545%.
For COc1ccc(C)cc1NCC(=O)Nc1ccc(C(C)(C)C)cc1, the CPE inhibition was 15.4% (active).
Cc1cc(C)cc(NC(=S)NCc2cccs2)c1 gave a CPE inhibition of 1.1%.
For CCCN1C(=O)/C(=N\OCC(=O)NC23CC4CC(CC(C4)C2)C3)c2ccccc21, the CPE inhibition was 22.5% (active).
For O=C(Nc1nc(-c2ccc(Cl)cc2)cs1)NC1CCCCC1, the CPE inhibition was 20.3% (active).
O=C(CSc1nnc(SCc2ccccc2Cl)s1)N/N=C/c1c[nH]c2ccccc12 showed a CPE inhibition of 0.645%.
For CCOc1ccc(/C=N/OCC(=O)NC(c2ccccc2)c2ccccc2)cc1, the CPE inhibition was 13.1% (active).
In the case of CC(=O)c1cccc(NC(=O)C(OC(=O)c2cccs2)c2ccccc2)c1 (centres undefined), the CPE inhibition is reported as 0.01%.
CN(CC(=O)Nc1ccc(F)cc1)c1ccc(S(=O)(=O)N2CCCCC2)cc1[N+](=O)[O-] gave a CPE inhibition of 2.78%.
In the case of CCOC(=O)c1c(NC(=O)COC(=O)c2ccccn2)sc2c1CCC2, the CPE inhibition is reported as “inactive”.
With Cc1ccc(S(=O)(=O)N(CC(=O)Nc2ccccc2-c2ccccc2)c2ccc(C)cc2C)cc1 the CPE inhibition was 10.8%.
In the case of CC12CCC(C(=O)N(c3cccc(Cl)c3)C1=O)C2(C)C (centres undefined), the CPE inhibition is reported as “inactive”.
In the case of Cc1ccc(OCC(=O)Nc2ccccc2Sc2ccc(Cl)cc2)c([N+](=O)[O-])n1, the CPE inhibition is reported as 13.9% (active).
With CCN1C(=O)[C@H]2[C@@H](c3ccc(C)cc3)N3C(=O)N(c4ccccc4)C(=O)[C@@]3(CC)[C@H]2C1=O the CPE inhibition was “inactive”.
Work on O=C(CN1CCCCCCC1)N/N=C/c1ccccc1F yielded a CPE inhibition of 0.805%.
In the case of CCCOC(=O)c1ccc(NC(=O)C(CC)CC)cc1, the CPE inhibition is reported as “inactive”.
CC1(C)C=C(c2ccc(C=O)s2)CC(C)(C)N1C=O gave a CPE inhibition of 0.13%.
Compound O=C(Nc1nc2ccccc2s1)c1cc(-c2ccco2)nc2ccccc12 has a CPE inhibition of 5.33%.
Compound CCOC(=O)CSc1ncnc2c1c(-c1ccccc1)cn2-c1ccc(OC)cc1 has a CPE inhibition of 2.07%.
With Cc1cc(NC(=O)/C=C/c2ccc(Cl)cc2)no1 the CPE inhibition was “inactive”.
Compound CCN(C(=O)COC(=O)/C=C/c1ccc(O)c(OC)c1)C1CCS(=O)(=O)C1 (centres undefined) has a CPE inhibition of 0.935%.
In the case of Cc1ccc(/C=N/NS(=O)(=O)c2ccc([N+](=O)[O-])cc2)o1, the CPE inhibition is reported as “inactive”.
With COc1ccc(N2CCN(CC(=O)Nc3sccc3C#N)CC2)cc1 the CPE inhibition was “inactive”.
For NC(=O)CSc1nc2c(c(=O)n1-c1ccccc1)C1(CCCCC1)Cc1ccccc1-2, the CPE inhibition was 13.4% (active).
For CC(C)COP(=O)(c1ccc(N(C)C)cc1)C(Nc1ccccc1)c1ccccc1 (centres undefined), the CPE inhibition was 29.1% (active).
In the case of CC(=O)Nc1sc(C)c(C)c1C(=O)OCC(=O)N(CC(C)C)C1CCS(=O)(=O)C1 (centres undefined), the CPE inhibition is reported as 1.31%.
In the case of CC(/C=C/c1ccccc1F)=N\NC(=O)C(C)C, the CPE inhibition is reported as 1.25%.
With COc1cc(OC)c(C(=O)OC(C)C(=O)Nc2cccc(C(F)(F)F)c2)cc1OC (centres undefined) the CPE inhibition was “inactive”.
With O=S(=O)(Nc1ccc2ccccc2c1)c1ccccc1 the CPE inhibition was “inactive”.
